Several values for one entry are separate records, joined by “and”; a condition that tells them apart may be missing. Equal values may be shown once. ± gives the standard deviation of the averaged measurements.
Experiments:
Conditions in all cases: concentration: 10 µM; 24 h
HCC1569 [1] = test: cell number relative to DMSO (% of DMSO); higher = more cells (less growth inhibition / toxicity)
Procedure, shortened: (§1)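 HCC1569 and TDF cells were seeded at 800 per well in 384-well plates in RPMI with 10% FBS and treated with compounds at 10 µM for 24 h at 37 °C, in triplicate. After fixation in 3.7% formaldehyde, cells were stained with a rabbit anti-H1.0 antibody, an AlexaFluor 647 secondary and DAPI, and six fields per well were imaged at ×10. H1.0 nuclear intensity or cell number is given as percent of the plate control, using the median of replicates, with HCC1569 values smoothed for positional effects.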

TDF [2] = test: as above
Procedure, shortened: as §1

TDF [3] = test: H1.0 immunofluorescence intensity relative to DMSO (% of DMSO); higher = stronger H1.0 induction, active = 120 or more
Procedure, shortened: as §1

HCC1569 [4] = test: H1.0 immunofluorescence intensity relative to DMSO (% of DMSO); higher = stronger H1.0 induction, active = 140 or more
Procedure, shortened: as §1
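Wherever H1.0 immunofluorescence intensity relative to DMSO is given: TDF is a line of transformed human dermal fibroblasts of mesenchymal origin.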
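Wherever cell number relative to DMSO is given: TDF denotes transformed human dermal fibroblasts of mesenchymal origin.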

| SMILES | cell number (HCC1569 [1]) | cell number (TDF [2]) | H1.0 immunofluorescence intensity (TDF [3]) | H1.0 immunofluorescence intensity (HCC1569 [4]) |
| --- | --- | --- | --- | --- |
| Cc1c(CC(C)(C)C(=O)O)n(Cc2ccc(Cl)cc2)c2ccc(F)cc12 | 107 | 86.5 | 105 (inactive) | 99.6 (inactive) |
| Cl.NCCCCC(=O)O [5-Aminovaleric acid hydrochloride] | 102 | 107 | 96.1 (inactive) | 91.6 (inactive) |
| O=c1c(-c2ccc(F)cc2)c(-c2ccncc2)[nH]n1-c1ccc(Cl)cc1 [p38 MAP Kinase Inhibitor] | 102 | 111 | 95.2 (inactive) | 110 (inactive) |
| CS(=O)(=O)CCNCc1ccc(-c2ccc3ncnc(Nc4ccc(OCc5cccc(F)c5)c(Cl)c4)c3c2)o1 [Lapatinib] | 59.8 | 57.6 | 124 (active) | 151 (active) |
| O=C(Nc1cccc2c(=O)cc(-c3nn[nH]n3)oc12)c1ccc(OCCCCc2ccccc2)cc1 [Pranlukast] | 101 | 110 | 101 (inactive) | 109 (inactive) |
| CC1(C)C2CCC1(C(=O)O)C(=O)C2 (stereo not drawn) [Ketopinic acid] | 103 | 102 | 99.7 (inactive) | 88.3 (inactive) |
| CCC=CCC(O)C=CC=CCC=CCC=CCCCC(=O)O (stereo not drawn) | 105 | 102 | 98.8 (inactive) | 94.3 (inactive) |
| NC(N)=NC(=O)c1nc(Cl)c(N2CCCCCC2)nc1N [5-(N,N-hexamethylene)amiloride] | 96 | 85.1 | 113 (inactive) | 100 (inactive) |
| O=C(O)C1=CC(=NNc2ccc(S(=O)(=O)Nc3ccccn3)cc2)C=CC1=O [Sulfasalazine] | 106 | 102 | 93 (inactive) | 88.7 (inactive) |
| OCC(CO)(CO)NCC(O)Cn1c2ccc(Cl)cc2c2cc(Cl)ccc21 (stereo not drawn) | 74.3 | 76.8 | 125 (active) | 168 (active) |
| Cc1ccccc1C(=O)c1ccc(Nc2ccc(Br)cc2N)cc1Cl | 97.3 | 107 | 93 (inactive) | 117 (inactive) |
| Cc1cccc2c3c(ccc12)C1=C(C(=O)C3=O)C(C)CO1 (stereo not drawn) [Dihydrotanshinone] | 53.6 | 33.6 | 111 (inactive) | 106 (inactive) |
| Cc1cc2nc3c(=O)[nH]c(=O)nc-3n(C)c2cc1C=O | 99.8 | 97.8 | 91 (inactive) | 115 (inactive) |
| N[C@@H](CC(=O)O)C(=O)O [L-Aspartic acid] | 104 | 108 | 88.5 (inactive) | 93.2 (inactive) |
| NC(Cc1ccc(O)c(O)c1)C(=O)O (stereo not drawn) [Levodopa] | 96.9 | 102 | 93.3 (inactive) | 96.9 (inactive) |
| CCC=CCC=CCC=CCC=CCC=CCC=CCCC(=O)OC(COCCCCCCCCCCCCCCCC)COP(=O)([O-])OCC[N+](C)(C)C (stereo not drawn) | 105 | 100 | 95.7 (inactive) | 101 (inactive) |
| CCCCCCCCCCCCC(=O)N1CCCCC1CNC(=O)C(N)CCCCN.Cl.Cl (stereo not drawn) | 101 | 109 | 104 (inactive) | 100 (inactive) |
| NC(N)=NCCC[C@H](N)C(=O)O [L-Arginine] | 102 | 107 | 93.7 (inactive) | 98.6 (inactive) |
| CC1CNCCN1S(=O)(=O)c1cccc2cnccc12.Cl.Cl (stereo not drawn) [H-7 dihydrochloride] | 96.8 | 100 | 107 (inactive) | 95 (inactive) |
| CC(C=Cc1cccc(Oc2ccc(F)cc2)c1)N(O)C(N)=O (stereo not drawn) | 102 | 101 | 102 (inactive) | 89.2 (inactive) |
| CC(C)(CO)C(O)C(=O)NCCC(=O)O (stereo not drawn) [Pantothenic acid] | 104 | 95.9 | 106 (inactive) | 98.2 (inactive) |
| CN1CCc2ccccc2Cc2[nH]c3ccccc3c2CC1 | 104 | 108 | 92.4 (inactive) | 100 (inactive) |
| COc1ccc(-c2nn3c(-c4ccccn4)nnc3s2)cc1OC | 98 | 103 | 97.3 (inactive) | 111 (inactive) |
| CCCCCCC=CC=CCCCCCCCC(=O)O [(9Z,11E)-Octadecadienoic acid] | 97.6 | 106 | 99.8 (inactive) | 100 (inactive) |
| CCCCCC=CCC=CC=CC=CC(SCC(NC(=O)CCC(N)C(=O)O)C(=O)NCC(=O)O)C(O)CCCC(=O)O (stereo not drawn) [Leukotriene C4] | 99.8 | 92.2 | 90.1 (inactive) | 105 (inactive) |
| C[N+]1(C)CCC(OC(=O)C(c2ccccc2)c2ccccc2)CC1.[I-] [4-DAMP methiodide] | 100 | 105 | 98.6 (inactive) | 101 (inactive) |

| SMILES | cell number (HCC1569 [1]) | cell number (TDF [2]) | H1.0 immunofluorescence intensity (TDF [3]) | H1.0 immunofluorescence intensity (HCC1569 [4]) |
| --- | --- | --- | --- | --- |
| O=C(CO)N1CCC(c2[nH]nc(-c3ccc(Cl)cc3)c2-c2ccncn2)CC1 | 93.2 | 105 | 91.3 (inactive) | 96 (inactive) |
| CC(C)NCC(O)COc1ccc(CC(N)=O)cc1 (racemic) | 109 | 101 | 93.8 (inactive) | 88.2 (inactive) |
| CN(C)c1nc(N(C)C)nc(N(C)C)n1 [Altretamine] | 103.1 ± 0.68 | 108.4 ± 0.31 | 100 (inactive) | 113 (inactive) |
| Cl.O=c1n(CCCN2CCN(c3cccc(Cl)c3)CC2)nc2ccccn12 [Trazodone hydrochloride] | 102 | 116 | 89.5 (inactive) | 101 (inactive) |
| COC(=O)c1cc(OC)c2c(c1-c1c(CO)cc(OC)c3c1OCO3)OCO2 | 104 | 99.8 | 98.6 (inactive) | 109 (inactive) |
| COc1ccccc1N1CCN(CCCNc2cc(=O)n(C)c(=O)n2C)CC1.Cl [Urapidil hydrochloride] | 101 | 102 | 92.7 (inactive) | 103 (inactive) |
| COc1ncnc(NS(=O)(=O)c2ccc(N)cc2)c1OC [Sulfadoxine] | 104 | 97.4 | 91.9 (inactive) | 89.2 (inactive) |
| CN1CCN(C2=c3ccccc3=Nc3ccc(Cl)cc3N2)CC1 [Clozapine] | 99.6 ± 4.2 | 105 ± 0.29 | 95.4 (inactive) | 106 (inactive) |
| Cc1cc2ncc(-c3ccccc3)nc2cc1C | 100 | 97.9 | 96 (inactive) | 112 (inactive) |
| CCCCCCCCCCCC=CC(C)(C)C=CCCCC(=O)O [7,7-Dimethyl-(5Z,8Z)-eicosadienoic acid] | 102 | 101 | 91.9 (inactive) | 92.2 (inactive) |
| O=c1ccc2ccc(O)c(O)c2o1 [Daphnetin] | 106 | 87.6 | 100 (inactive) | 95.2 (inactive) |
| CCCCc1nc(Cl)c(CO)n1Cc1ccc(-c2ccccc2-c2nnn[n-]2)cc1.[K+] [Losartan potassium] | 102 | 90.1 | 98.1 (inactive) | 102 (inactive) |
| Cc1cncc2cccc(S(=O)(=O)N3CCCN(C(=O)CN)CC3C)c12.Cl.Cl.O (stereo not drawn) [Rho Kinase Inhibitor IV] | 78.3 | 42.8 | 98.4 (inactive) | 131 (inactive) |
| CCCCCC(=O)CCC1C(O)CC(O)C1CC=CCCCC(=O)O (stereo not drawn) [13,14-Dihydro-15-keto-prostaglandin F2a] | 99.9 | 94 | 90.1 (inactive) | 98.2 (inactive) |
| Nc1ccn(C2OC(CO)C(O)C2(F)F)c(=O)n1 (stereo not drawn) [Gemcitabine] | 74.8 | 42.4 | 122 (active) | 96.6 (inactive) |
| N#CC(=Cc1ccc(O)c(O)c1)C(=O)NCc1ccccc1 [Tyrphostin AG 490] | 94.5 | 107 | 88.7 (inactive) | 99.7 (inactive) |
| CCC(c1ccc(O)cc1)C(CC)c1ccc(O)cc1 (stereo not drawn) [Hexestrol] | 100 | 102 | 94.1 (inactive) | 119 (inactive) |
| COc1cc(C=CC(=O)c2ccc(O)cc2O)ccc1O [Homobutein] | 95.5 | 101 | 92 (inactive) | 100 (inactive) |
| Cl.O=S(=O)(c1cccc2c(Cl)cccc12)N1CCCNCC1 | 99 and 96.6 | 104 | 103 (inactive) and 93.2 (inactive) | 105 (inactive) and 97.4 (inactive) |
| OC1C=CC(Br)C(O)C1O (mixture of isomers) [6-Bromo-4-cyclohexene-1,2,3-triol Mixed Isomers] | 99.9 | 105 | 97.5 (inactive) | 112 (inactive) |
| CN1CCC(=C2c3ccccc3C=Cc3ccccc32)CC1 [Cyproheptadine] | 100 | 83.7 | 98.2 (inactive) | 108 (inactive) |
| CN(C)C(=N)N=C(N)N [Metformin] | 100 | 94 | 95.9 (inactive) | 101 (inactive) |
| CC[C@H](C)C(=O)O[C@H]1C[C@H](O)C=C2C=C[C@H](C)[C@H](CC[C@@H](O)C[C@@H](O)CC(=O)[O-])[C@H]21.[Na+] | 101 | 93.2 | 95.9 (inactive) | 98.1 (inactive) |
| Cc1ccc(Nc2nccc(N(C)c3ccc4c(C)n(C)nc4c3)n2)cc1S(N)(=O)=O [Pazopanib] | 74.3 | 100 | 94.6 (inactive) | 156 (active) |
| CC(C)NCC(O)c1ccc(NS(C)(=O)=O)cc1.Cl (stereo not drawn) [Sotalol.HCl] | 102 | 111 | 88.1 (inactive) | 99 (inactive) |
| COC(=O)C1C2CC3c4[nH]c5cc(OC)ccc5c4CCN3CC2CC(OC(=O)c2cc(OC)c(OC)c(OC)c2)C1OC (single isomer, unassigned; (-)) [(-)-Isoreserpine] | 98.9 | 107 | 102 (inactive) | 98 (inactive) |
